Bioassay records as filed in PubChem BioAssay.
A selection: hits, their analogues and other compounds. The true share with any hit is near 2.6%.
Cruzain noTriton: inhibitors of Trypanosoma cruzi cruzain without detergent; AID 1476; purified cruzain, Z-FR-AMC fluorescence, no detergent; P25779; 200,000 tested, 2.3% active; Potency, µM, without a hit: max response, negative = inhibition, most hits filed as inhibitors;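 also: plate controls were enzyme without inhibitor for no effect and buffer without enzyme for full effect; nearly all actives have a fitted effect of over 40% in size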
Target sequence (P25779 123-467 limits assumed): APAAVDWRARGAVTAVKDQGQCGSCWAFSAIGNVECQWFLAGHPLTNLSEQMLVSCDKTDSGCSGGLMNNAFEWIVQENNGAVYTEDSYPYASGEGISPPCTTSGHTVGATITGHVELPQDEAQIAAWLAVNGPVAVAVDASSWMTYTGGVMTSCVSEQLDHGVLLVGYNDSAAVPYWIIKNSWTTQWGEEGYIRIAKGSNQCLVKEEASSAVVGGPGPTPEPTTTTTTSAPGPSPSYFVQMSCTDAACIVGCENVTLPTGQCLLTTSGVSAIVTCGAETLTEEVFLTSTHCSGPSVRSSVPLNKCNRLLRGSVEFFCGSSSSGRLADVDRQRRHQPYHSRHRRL
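Detergent-free condition (0.00005% Triton X-100) in acetate buffer pH 5.5 with DTT. 1.5 nM enzyme and compound were pre-mixed 15 min, then 2 uM Z-FR-AMC substrate added; reaction progress from fluorescence change between first and third reads (60 s).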
Cruzain inh Det: cruzain (T. cruzi) inhibition with detergent. P25779. Potency, µM, for inactives: max response, negative = inhibition, most hits filed as inhibitors. purified cruzain, Z-FR-AMC fluorescence, 0.01% Triton. 200,000 tested, 0.43% active;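 also: plate controls were neutral wells for no effect and buffer without enzyme for full effect; nearly all actives have a fitted effect of over 40% in size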
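Read-out: AMC fluorescence (360 nm excitation, 450 nm emission), four reads over 2 min, first-to-third difference used. Conditions: cruzain 1.5 nM, Z-FR-AMC 2 uM, pH 5.5 acetate, 5 mM DTT, 0.01% Triton X-100.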
Papain inh: blocks papain protease activity, flagging nonselective cruzain hits. Potency, µM, inactives show max response, negative = inhibition, usual class: inhibitors. purified papain, Z-FR-AMC fluorescence cleavage. 410 tested, 41% active. shares compounds with Cruzain inh Det;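 also: 0% = no-compound wells and -100% = no-enzyme wells; nearly all actives have a fitted effect of over 35% in size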
Target sequence (P00784 whole entry, looked up): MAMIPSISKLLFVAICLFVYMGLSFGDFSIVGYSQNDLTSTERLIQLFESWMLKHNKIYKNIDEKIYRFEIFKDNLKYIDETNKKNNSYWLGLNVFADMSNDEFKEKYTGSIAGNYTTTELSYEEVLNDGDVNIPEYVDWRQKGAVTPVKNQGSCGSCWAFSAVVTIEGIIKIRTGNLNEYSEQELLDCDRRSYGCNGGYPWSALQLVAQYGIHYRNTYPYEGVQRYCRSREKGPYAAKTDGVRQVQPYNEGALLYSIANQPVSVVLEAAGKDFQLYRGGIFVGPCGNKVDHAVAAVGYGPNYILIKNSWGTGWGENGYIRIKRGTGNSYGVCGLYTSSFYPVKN
The depositor's hits bear a star. Calls follow the shape of the dose curve; as a rule, active = well fitted curve in the direction sought with a large enough effect; inconclusive = small, poorly fitted or top-dose-only effect, or another doubt; inactive = no such curve, though single readings can be large; an effect the other way counts as inactive or inconclusive. Potency is read from the fitted curve at half-maximal effect.

How did Cc1coc2c(C)c3oc(=O)c(CCC(=O)NCCc4ccccc4)c(C)c3cc12 do in these assays?
Cruzain noTriton: -8%; Cruzain inh Det: -1%

Results for N#Cc1nc(NCC2CC2)nc(Nc2ccccc2)n1 ?
Papain inh: 1.3µM*

Results for N#Cc1nc(Nc2ccc(F)cc2)nc(NC2CCCC2)n1 ?
Papain inh: 0.45µM*

How did Cc1cc(=O)oc2cc(OCC(=O)N3CCOCC3)ccc12 do in these assays?
Cruzain noTriton: -1%; Cruzain inh Det: 8.9µM*; Papain inh: 14µM*

How did CCc1nnc(NC(=O)c2ccc(N3C(=O)CCC3=O)cc2)s1 do in these assays?
Cruzain noTriton: -2%; Cruzain inh Det: -8%

How did CCCC(=O)NCCc1nc2ccccc2n1CCC do in these assays?
Cruzain noTriton: inconclusive; Cruzain inh Det: 1%

Results for CCOC(=O)Cn1nnnc1CN(Cc1ccc(OC)cc1)Cc1cc2cc(C)ccc2[nH]c1=O ?
Cruzain noTriton: inconclusive; Cruzain inh Det: -8%

What do the screens show for `Cc1ccc(-n2[nH]c(C)c(C=Nc3cc(C)ccn3)c2=O)cc1`?
Cruzain noTriton: inconclusive; Cruzain inh Det: -6%

What do the screens show for `COc1ccc(/C=N/NS(=O)(=O)c2ccccc2)cc1OC(=O)c1ccc(C)cc1`?
Cruzain noTriton: inconclusive; Cruzain inh Det: 0%

What do the screens show for `CCOc1cccc(C(=O)Nc2ccc(N3CCN(S(C)(=O)=O)CC3)cc2)c1`?
Cruzain noTriton: 2%; Cruzain inh Det: 5%

How did Cc1cccc(OCCn2c(CCNC(=O)C3CCCCC3)nc3ccccc32)c1 do in these assays?
Papain inh: -1%

What do the screens show for `COc1cc(OC)c(-c2nn3c(-c4cc(C)[nH]n4)nnc3s2)cc1OC`?
Papain inh: -63%

How did CC(C)N(CCC(=O)c1ccc2ccccc2c1)Cc1ccccc1 do in these assays?
Cruzain noTriton: 7.9µM*; Cruzain inh Det: 7.9µM*; Papain inh: -15%

How did Cc1ccc2[nH]c(=O)c(CN(CCO)Cc3nnnn3Cc3ccccc3)cc2c1 do in these assays?
Papain inh: 3%

What do the screens show for `COCCCn1c(SCc2cc(=O)[nH]c3ccccc23)nnc1-c1ccco1`?
Cruzain noTriton: -4%; Cruzain inh Det: -2%

What do the screens show for `CCc1ccc2[nH]c(=O)c(CN(Cc3cccs3)Cc3nnnn3Cc3ccccc3)cc2c1`?
Papain inh: -16%

What do the screens show for `N#Cc1nc(Nc2ccc(-c3ccccc3)cc2)nc(NC2CCCC2)n1`?
Papain inh: 3.5µM*

Results for CN(CC(=O)Nc1ccccc1Cl)C(=O)CSc1nc2ccccc2s1 ?
Cruzain noTriton: 21%; Cruzain inh Det: -3%

What do the screens show for `CC12CC(c3ccccc3O1)C(C(=O)N1CCOCC1)C(=O)N2` (stereo unspecified)?
Cruzain noTriton: -7%; Cruzain inh Det: 3%

Results for CC(=O)NCCn1c(SCc2ccccc2F)nc2ccccc2c1=O ?
Cruzain noTriton: inconclusive; Cruzain inh Det: -2%

How did COc1ccc(CNC(=O)COC(=O)c2ccc3c(c2)OCCO3)cc1 do in these assays?
Cruzain noTriton: -1%; Cruzain inh Det: 0%

Results for COc1ccc(C2N(C(=O)c3ccccc3)CCN2C(=O)c2ccc(C)cc2)cc1 (stereo unspecified) ?
Cruzain noTriton: 1%; Cruzain inh Det: 0%

How did O=C(CCC1CCCC1)N1CCc2c([nH]c3ccccc23)C1c1ccc(F)cc1 (stereo unspecified) do in these assays?
Cruzain noTriton: inconclusive; Cruzain inh Det: 2%

How did O=C(NCc1cccs1)c1cnn2cccnc12 do in these assays?
Cruzain noTriton: -2%; Cruzain inh Det: 1%

How did COc1nc(C#N)nc(N2CCCC2)n1 do in these assays?
Papain inh: 4µM*

What do the screens show for `CCOc1ccc(-c2csc(NC(=O)c3ccc(S(=O)(=O)N4CCc5ccccc5C4)cc3)n2)cc1`?
Cruzain noTriton: 4µM*; Cruzain inh Det: -1%; Papain inh: 11%

Results for COc1ccc2nc(NCN3C(=O)c4ccccc4C3=O)sc2c1 ?
Cruzain noTriton: -4%; Cruzain inh Det: 2%

What do the screens show for `COc1ccc(-c2c(C#N)c(SCC(=O)Nc3ccc(C)cc3)nc(C)c2C(=O)Nc2ccccc2)cc1`?
Cruzain noTriton: -17%; Cruzain inh Det: -2%

What do the screens show for `O=C(CNC(=O)c1ccccc1)N[C@H](C(=O)Nc1cc(C(F)(F)F)ccc1Cl)c1ccccc1`?
Papain inh: -4%

Results for O=C1c2cc(N3CCCC3)c([N+](=O)[O-])cc2C(=O)N1c1ccccc1 ?
Cruzain noTriton: 4%; Cruzain inh Det: -8%

How did CCC(C(=O)NC1CCCCC1)n1c(SCc2ccc(F)cc2)nc2ccncc21 (stereo unspecified) do in these assays?
Cruzain noTriton: 0%; Cruzain inh Det: 13µM*; Papain inh: -15%

Results for COc1ccc2c(c1)c(=O)c(S(=O)(=O)c1ccccc1)cn2CC(=O)Nc1ccc2c(c1)OCO2 ?
Cruzain noTriton: 9%; Cruzain inh Det: -7%

Results for CCOCCCn1c(=N)c(C(=O)NCC2CCCO2)cc2c(=O)n3cc(C)ccc3nc21 (stereo unspecified) ?
Cruzain noTriton: inconclusive; Cruzain inh Det: 1%

What do the screens show for `COc1ccc(C(C(=O)NC2CCCCC2)N(C(=O)c2sc(C)nc2C)c2ccccc2)cc1` (stereo unspecified)?
Cruzain noTriton: 1%; Cruzain inh Det: -2%

What do the screens show for `O=C(CNC(=O)C1CCCCC1)OCCOc1ccccc1`?
Papain inh: -6%

Results for COc1ccccc1-c1nn2c(-c3cc(-c4ccccc4)n[nH]3)nnc2s1 ?
Papain inh: 35µM*

How did CCCCNC(=O)Cn1c(SCc2cccc(C)c2)nc2ccncc21 do in these assays?
Papain inh: -15%

What do the screens show for `CCn1c(=O)c(C(=O)Nc2ccccc2S(N)(=O)=O)c(O)c2ccccc21`?
Cruzain noTriton: inconclusive; Cruzain inh Det: -4%

Results for Cc1cc(C(=O)Nc2sc3c(c2C#N)CCC(C)C3)cs1 (stereo unspecified) ?
Cruzain noTriton: inconclusive; Cruzain inh Det: 3%

How did CCOC(=O)c1c(NC(=O)COc2c(C)cc(Cl)cc2Cl)sc2c1CCCC2 do in these assays?
Cruzain noTriton: 1%; Cruzain inh Det: -2%

Results for COCCNC(=O)CN(C)S(=O)(=O)c1ccc(Br)cc1 ?
Cruzain noTriton: -11%; Cruzain inh Det: -1%

How did NS(=O)(=O)c1ccc(N/C=C\C(=O)c2ccc3ccccc3c2)cc1 do in these assays?
Cruzain noTriton: 6.3µM*; Cruzain inh Det: 8.9µM*; Papain inh: 6%

Results for Cc1c(Cl)c([N+](=O)[O-])nn1CCCC(=O)Nc1cccc(Cl)c1Cl ?
Cruzain noTriton: -11%; Cruzain inh Det: -3%

What do the screens show for `COc1ccc(C(=O)COC(=O)CNC(=O)C2CCCCC2)c(OC)c1`?
Cruzain noTriton: 6.3µM*; Cruzain inh Det: 4µM*; Papain inh: -23%

Results for COc1ccc(CCNC(=O)COc2ccc(S(=O)(=O)NC3CCCCC3)cc2Cl)cc1OC ?
Cruzain noTriton: inconclusive; Cruzain inh Det: -3%

What do the screens show for `Cn1c(C(=O)NCCN2CCCCCC2)cc2c(=O)n(C)c3ccccc3c21`?
Cruzain noTriton: 7.9µM*; Cruzain inh Det: 10µM*; Papain inh: -20%
